LANA-H2A inh – blocks KSHV LANA binding to histone H2A/H2B; inhibition, % (no concentration beside the values); Q9QR71; cell-free LANA-H2A/H2B peptide, fluorescence polarization; AID 2629; 320,000 compounds, 0.6% hits; in the data active = inhibition mostly above about 10%, no sharp cut-off; inactive = mostly below about 6.7%
HDAC3 inh – human HDAC3 inhibition; AID 2718; 320,000 compounds, 0.15% hits; inhibition, % at 8.3 µM; recombinant HDAC3, fluorogenic peptide/trypsin coupled, fluorescence; in the data active = inhibition above about 26%, passing the limit was not always enough
IDE cell inh – inhibitors of human insulin-degrading enzyme in cells; HEK cells, FAbetaB cleavage, fluorescence polarization; inhibition, % at 5.59 µM; 320,000 compounds, 0.41% hits; P14735;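 active = percent inhibition above the average of all tested compounds plus 3 SD, set per screening campaign, cut at about 16% in these data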;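 note: IDE supplied by intact live HEK cells; FP after avidin binding of uncleaved biotin substrate so inhibition keeps polarization high; 0% = DMSO wells and 100% = 60 µM reference IDE inhibitor Ii1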
IDE act – IDE (human) activation, cell-based; P14735; 340,000 compounds, 0.073% hits; AID 493087; HEK cells, FAbeta-B cleavage, fluorescence polarization; 0% vehicle, 100% cell-free pure enzyme wells; activation, % at 5.96 µM;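 active = activation above the mean of all tested compounds plus 3 SD, set per screening campaign, cut at about 17% in these data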
SUMO Mot1 rescue – inhibitors of SUMOylation pathway: yeast Mot1-301 growth rescue. AID 2716. 320,000 compounds, 1% hits. S. cerevisiae Mot1-301 growth rescue, ATP luminescence, 38.5C; percent above DMSO median, 100 means doubled. growth rescue, % at 18.8 µM;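 active = every valid replicate shows activation above 250% relative to neutral control wells; inactive = the rest, any valid replicate at or below 250%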;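 note: OY570 slx delta 5 strain wells were the positive control but not used for scaling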
Mot1 SUMO dose – SUMO pathway inhibitors in yeast Mot1-301 growth | 2,300 tested, under 10 active | shares compounds with SUMO Mot1 rescue | S. cerevisiae Mot1-301 galactose growth, ATP luminescence, 24 h; -100 = growth of slx-deleted rescue strain | growth activity, percent, % at 42 µM | AID 493004;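 active = Signal drops as the depositor expects, and the fitted half-maximal dose is no more than ten times the top valid tested dose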;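 note: more negative values mean stronger growth rescue toward the control strain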
An asterisk follows results filed as active; i = inactive; u = inconclusive; x = no result given; + = active, no number; [ ] = remark or other dose. In the library only some 2.1% were active in any assay of this set; here they are far more common.

SMILES	LANA-H2A inh	HDAC3 inh	IDE cell inh	IDE act	SUMO Mot1 rescue	Mot1 SUMO dose
COc1cc(CN2CCCC(CO)(Cc3cccc(Cl)c3)C2)cc2c1OCO2 (stereo not given)	-5	x	0	4	+	1
Cc1ccc(NS(=O)(=O)c2cc(C(=O)Nc3cccc([N+](=O)[O-])c3)ccc2C)cc1	1	12	5	6	476*	1
O=C(Nc1ccccc1)N1CCCN(c2ccc(C(F)(F)F)cn2)CC1	-2	3	-4	0	3	x
Cc1nn(C)c(N)c1[N+](=O)[O-]	5	8	3	6	4	x
CN(c1ccccc1C(=O)N1CCN(Cc2ccc3c(c2)OCO3)CC1)S(C)(=O)=O	8	u	2	7	+	0
CCOC(=O)c1cc([N+](=O)[O-])c([N+](=O)[O-])cc1NC(C)=O	x	7	-2	-2	487*	0
CCCc1cc(=O)[nH]c2nnc(SCC(=O)NCc3ccc4c(c3)OCO4)n12	5	7	4	-2	-4	x
O=C(CSc1nc(O)cc(=O)n1-c1ccccc1)NC1CCCCC1	-4	7	2	3	584*	0
Fc1ccc(-c2nnc3ccc(N4CCCC4)nn23)cc1	-2	0	-2	4	775*	-1
CCOC(=O)C[N+](C)(C)CCOC1CC2CCC1(C)C2(C)C (stereo not given)	-3	1	-3	2	-13	x
Nc1ccc(C(=O)O)c(O)c1	-5	0	1	1	i	x
O=C(Nc1ccc2oc(-c3ccccc3F)nc2c1)c1ncn[nH]1	-3	3	0	1	+	1
Cn1c(CN2CCOCC2)nnc1SCc1ccccc1	-3	-2	2	-15	0	x
CN(C)S(=O)(=O)c1cccc(NC(=O)COc2nc3ccccc3nc2N2CCOCC2)c1	-3	1	2	0	524*	0
COC(=O)C1(Cc2cc(-c3ccccc3)no2)CCN(C(=O)OC(C)(C)C)CC1	-3	12	6	4	+	0
CCOC(=O)c1c(C)[nH]c(O)c1C=Nc1ccccc1	-2	4	1	-2	883*	0
CCCCc1n[nH]c(=S)n1Cc1ccc(C)cc1	2	3	5	0	+	1
Cc1nc(N)c(Cc2ccccc2F)c(N)n1	2	-10	7	6	433*	1
CS(=O)(=O)N(CC(=O)N1CCN(c2ccccc2F)CC1)C1CCCCC1	2	-5	1	-2	680*	0
CC(=O)N1CCc2cc(S(=O)(=O)CCC(=O)N3CCN(C(=O)c4ccco4)CC3)ccc21	0	-23	-8	0	436*	0
CCCOc1ccc(C(=O)NNC(=O)CCNC(=O)c2ccccc2Cl)cc1OC	-4	5	5	-1	-17	x
O=C(NC1CCCCC1)c1cccc2c1C(=O)c1ccc(N3CCC(Cc4ccccc4)CC3)cc1S2(=O)=O	1	-4	6	-8	-13	x
O=C(Nc1nnc(COc2ccc(F)cc2)s1)c1cccs1	-2	2	4	6	940*	-1
CCOC(=O)C1CC(c2ccccc2)=NNC1=O (stereo not given)	0	-9	2	5	504*	0
O=C(CSc1ccccc1)Nc1ccc(N2CCOCC2)cc1	0	0	0	3	-20	x
SMILES	LANA-H2A inh	HDAC3 inh	IDE cell inh	IDE act	SUMO Mot1 rescue	Mot1 SUMO dose
Cc1ccc(-c2nc(CS(=O)(=O)CC(=O)NC3CCCCC3C)c(C)o2)cc1 (stereo not given)	-3	-1	2	4	699*	1
CC(=C/c1ccccc1)/C=N/NC(=O)c1cccs1	-1	2	4	x	29	x
O=C(NCC1CCCO1)C1CC(c2ccc(Cl)c(Cl)c2)=NO1 (stereo not given)	7	-2	-10	-3	870*	0
C=C(C)Cn1c(N)cc(=O)nc1SCC(=O)Nc1cccc(C(F)(F)F)c1	5	-4	-5	2	413*	0
O=C(NC1CCSc2ccccc21)c1ccc(F)cc1 (stereo not given)	0	-8	2	-2	6	x
CCOC(=O)Cc1cc(=O)[nH]n(-c2ccccc2)c1=O	x	x	x	5	x	x
COc1ccc(N2CCN(CCCNC(=O)C(=O)c3c(C)[nH]c4ccccc34)CC2)cc1	-2	4	4	2	413*	0[21 µM]
Cn1c(SCC(=O)c2ccccc2)nnc1-c1ccncc1	-5	-1	4	-3	-15	x
CCCc1ccccc1OCCNC(C)=O	-1	-1	-1	-2	+	0
O=C(c1cc(-c2cccs2)nn1-c1ccccc1)N1CCN(S(=O)(=O)c2ccccc2)CC1	-7	-5	2	-4	-3	x
Cc1nn(C)c(C)c1-c1c(C#N)c(N)nc2c1CCCCCC2	-7	-21	0	1	+	0
O=C(Nc1ccc2oc(-c3ccccc3F)nc2c1)c1ccccc1F	-3	-2	2	-6	8	x
O=C(CCCN1CCC(O)(c2ccc(Br)cc2)CC1)c1ccc(F)cc1	-5	-1	-3	3	272	x
CC1=Nc2ccccc2N=C(NC(=O)/C=C/C(=O)O)C1c1ccccc1 (stereo not given)	0	-1	4	2	5	x
CC1(OC(=O)C2CCCC2)C(=O)C=C2C=C(c3ccsc3)OC=C2C1=O (stereo not given)	0	0	6	5	506*	0
COc1ccc(NC(=O)c2ccc(COc3ccccc3OC)o2)cc1OC	-4	6	4	2	476*	0
CCOc1ccc(CCNC(=O)COC(=O)c2cccc(OC)c2O)cc1OCC	7	3	-3	1	541*	0
CC(=O)c1ccc(S(=O)(=O)Nc2cccc(-c3ccc4nncn4n3)c2)cc1	-6	-7	8	2	-5	x
CCC1SC2=NC(C)=C(C(=O)OC)C(c3ccc(C(=O)OC)cc3)N2C1=O (stereo not given)	-3	0	5	0	-20	x
O=C(O)C1CCCN(C(=O)c2cccc3ccccc23)C1 (stereo not given)	-4	5	1	-1	1	x
CCCCNC(=O)c1ccc(CS(=O)(=O)c2ccc(C)cc2)o1	9	-4	-3	3	16	x
COC(=O)c1ccc(CSc2nnc(-c3ccccc3)n2C)o1	-1	-5	2	1	-1	x
COc1ccc(Cl)cc1NC(=O)c1cc(-c2cc(C)ccc2O)n[nH]1	2	-1	-3	5	277	x
CCc1ccc(NC(=O)C2CCCN2c2nn3c(=O)cc(C)nc3s2)cc1 (stereo not given)	-2	0	6	-5	71	x
Cc1cc(C)n2nc(SCC(=O)N(CCC#N)c3ccc(F)cc3)nc2n1	6	-2	-5	-2	7	x
